# Assay results published in PubChem BioAssay (NCI).
# The panel holds about 83,000 compounds, 20% with a hit somewhere; the sample as a whole holds those more often.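 Step 1: grow cells in 96-well plates. Step 2: add test compound at a single concentration. Step 3: incubate 48 h. Step 4: record percent growth.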 Calls of active or inactive are those of the source.
# Tested on: NCI-H522 lung
# Experiment: NCI-60 one-dose screen, 48 h (100 = growth as untreated, 0 = no growth, -100 = all killed)
# Conditions: 10 µM unless noted
# Experimental: Growth inhibition of the NCI-H522 human Non-Small Cell Lung tumor cell line is measured as a screen for anti-cancer activity. Cells are grown in 96 well plates and exposed to the test compound for 48 hours. Compounds are tested at a single concentration, which is 10^-5 M for most compounds. The reported endpoint is percent growth (GI% or GIPRCNT), where numbers from 0 - 100% represent growth inhibition, and numbers from -100% - 0 represent cell death. For example, a value of 40 represents 60% growth inhibition. A value of 0 means no net growth occurred over the course of the experiment. A value of -40 indicates 40% of cells at the beginning of the experiment died by the end of the experiment. A value of -100 means all cells are dead at the end of the experiment.
# NCI-60 Human Tumor Cell Lines Screen was performed using the standard one-dose NCI protocol, which is described in more detail at https://dtp.cancer.gov/discovery_development/nci-60/default.htm.
# Compounds with GIPRCNT values below 10 were considered active. Activity score was based on GIPRCNT using the following formula: […]
# Score is 0 for GIPRCNT values of 100 or above, 50 for GIPRCNT values of 0, and 100 for GIPRCNT values of -100.
row,SMILES,growth
1,O=C(/C=C/C=C/c1csc(Br)n1)NO,79.1% (inactive)
2,Cc1cc(Br)ccc1-n1cc(C#N)c(N)c1C(=O)c1ccc(Br)cc1,99.6% (inactive)
3,COc1ccc(C(C)=C(c2ccc(OCCN3CCCCCC3)cc2)c2ccc(OCCN3CCCCCC3)cc2)cc1,-52% (active)
4,COc1ccc2c(c1)c(-c1nc(N)nnc1-c1c[nH]c3ccccc13)cn2C,29.9% (inactive)
5,COC(=O)c1cccc(NC2=C(Cl)C(=O)C(C)=C(C)C2=O)c1,95.8% (inactive)
6,Nc1cc(C(=O)N/N=C\c2ccc(OC(F)F)c(OC3CCCC3)c2)nn1CC(O)c1ccccc1 (stereo not given),88.9% (inactive)
7,Cc1cccc(N2CCN(C3=C(Cl)C(=O)c4ncccc4C3=O)CC2)c1,26.7% (inactive)
8,CC(=C(c1ccc(OCCN(C)C)cc1)c1ccc(OCCN(C)C)cc1)c1ccc(Cl)cc1,-64.5% (active)
9,CCCCCC[n+]1ccc(SCC(=O)n2ccc3ccccc32)c2ccccc21,73.5% (inactive)
10,CC1=C(C)C(=O)C(Nc2cccc(C)c2)=C(Br)C1=O,94.6% (inactive)
11,CN1CCN(c2ccc(Nc3nc(NCCNC(=O)c4ccccc4)c4sccc4n3)cc2)CC1,68.4% (inactive)
12,C1=CC(c2nn3c(-c4ccccc4)nnc3s2)=Cc2ccccc2O1,83.8% (inactive)
13,CCCCCc1ccc(S(=O)(=O)Nc2cc(-c3csc(N)n3)ccc2OC)cc1,84.9% (inactive)
14,CCCCCN1C(=O)/C(=c2\sc3n(c2=O)C2C(NN=3)N(CC)C(=O)N2CC)c2cccc(C)c21 (stereo not given),30.4% (inactive)
15,CN1CCN(c2ccc(Nc3nc(NCCCNS(=O)(=O)c4cccc5ccccc45)c4sccc4n3)cc2)CC1,-81.1% (active)
16,O=C(Nc1cccc(Cl)c1)Nc1nc2cc([N+](=O)[O-])ccc2o1,18.2% (inactive)
17,COc1ccc(N2CCN(C3=C(Cl)C(=O)c4ncccc4C3=O)CC2)cc1,-9.71% (active)
18,CNc1sc(S(=O)(=O)NC)nc1S(=O)(=O)c1ccc(C)cc1,94.5% (inactive)
19,O=C1[C@H]2Cc3c([nH]c4ccccc34)[C@H](c3ccc(Cl)cc3)N2C(=O)CN1C1CCN(CC2CCCCC2)CC1,71.5% (inactive)
20,C=C(C=O)[C@@H]1CC[C@]2(C(=O)O)CC[C@]3(C)C(CC[C@@H]4[C@@](C)(CCC#N)[C@H](C(=C)C=O)CC[C@]43C)[C@@H]12 (stereo not given in full),81.4% (inactive)

row,SMILES,growth
1,CCCNNC(=O)c1ccc(-c2ccc(NC(=O)CCCCCCC(=O)N[C@H](C(=O)N3C[C@H](O)C[C@H]3C(=O)N[C@@H](C)c3ccc(-c4scnc4C)cc3)C(C)(C)C)cc2)cc1,10% (inactive)
2,CN1CCN(c2ccc(Nc3nc(NCCNS(=O)(=O)c4ccc5ccccc5c4)c4sccc4n3)cc2)CC1,87.4% (inactive)
3,COC(=O)c1ccc(NC2=C(Cl)C(=O)C(C)=C(C)C2=O)cc1,53.1% (inactive)
4,Cn1cc(-c2cc3ncnc(Nc4ccc(CC(=O)Nc5nc(C(C)(C)C)cs5)cc4)c3s2)cn1,36.9% (inactive)
5,CCCc1[nH]c(-c2cc(N)ccc2Cl)c2c1C(=O)CCCC2,90.9% (inactive)
6,O=C(CCCCCCN1CC(=O)N2[C@@H](c3ccccc3Br)c3[nH]c4ccccc4c3C[C@H]2C1=O)NO,-5.74% (active)
7,C#Cc1nc(C(=O)NCCCCCCC(=O)NO)cs1,-58.5% (active)
8,CC1=Cc2ccccc2OC12C=Cc1ccccc1O2 (stereo not given),97.2% (inactive)
9,C#Cc1nc(/C=C\CCCCCCC(=O)NO)cs1,-59.8% (active)
10,COc1ccc(/C=N\NC(=O)c2cnn(CC(O)c3ccccc3)c2N)cc1OCc1ccc(Cl)cc1 (stereo not given),92.7% (inactive)
11,C#C[C@]1(O)CC[C@H]2[C@@H]3CC=C4c5sc(Nc6ccc(C)cn6)nc5CC[C@]4(C)[C@H]3CC[C@@]21C,-21.5% (active)
12,CN1CCN(c2ccc(Nc3nc(NCCCNS(=O)(=O)c4ccc(Cl)cc4)c4sccc4n3)cc2)CC1,-65.8% (active)
13,C#C[C@]1(O)CC[C@H]2[C@@H]3CC=C4c5sc(Nc6cc(Cl)ccc6OC)nc5CC[C@]4(C)[C@H]3CC[C@@]21C,52.8% (inactive)
14,CN(C)CCCOc1ccc(C(=C(c2ccccc2)C2CCCC2)c2ccc(OCCCN(C)C)cc2)cc1,-89.8% (active)
15,N#Cc1c(-c2ccc(Br)cc2)cc(-c2c[nH]c3ccccc23)nc1N,11% (inactive)
16,COc1ccc(OC)c(NC(=O)CCCCCCNC(=O)C(O)(O)C(F)(F)F)c1,-0.794% (active)
17,Cc1cc(=O)[nH]c(O)c1C#N,101% (inactive)
18,CN1CCN(CCCCCC(=O)Nc2nc(-c3cccc(NS(=O)(=O)c4cccc5c(N(C)C)cccc45)c3)cs2)CC1,91.8% (inactive)
19,Cc1[nH]c(C(=O)Nc2ccc(C(=O)NCC3CCNCC3)cc2OC(C)C)c(Cl)c1Cl,90.7% (inactive)
20,O=C(CCCCCCNC(=O)C(O)(O)C(F)(F)F)Nc1ccc(Cl)cc1,-22.3% (active)
